In PubChem BioAssay (NCATS):
Records with an inconclusive call do not appear. Where a call stands in place of a potency, no number is given. Activity calls are given as the source filed them. Calls come from the whole dose curve; as a rule, active = well fitted cell-killing curve with a large enough effect; inconclusive = small, poorly fitted or top-dose-only effect; inactive = flat fitted curve, though single readings scatter.

Test: Cell Viability - Renal Proximal Tubule (AID 545); note: nearly all actives have a fitted effect of over 40% in size
Conditions: renal proximal tubule cells viability, primary cells of rat origin; series mostly up to 91.7 µM
Excerpt: NIH Chemical Genomics Center [NCGC]
NIH Molecular Libraries Screening Centers Network [MLSCN]
National Institutes of Environmental Health Sciences [NIEHS]
National Toxicology Program [NTP]
We have developed a 1536-well cell-based assay for quantitative high throughput screening (qHTS) against a number of cell lines to determine in vitro cytotoxicity of small molecules. This particular assay uses the renal proximal tubule cells which are derived from normal kidney cells freshly isolated from rat.
NCGC Assay Protocol Summary:
The CellTiter-Glo luminescent cell viability assay (Promega) is a homogeneous method to measure the number of viable cells in culture. The end point readout of this assay is based on quantitation of intracellular ATP, an indicator of metabolic activity, using the luciferase reaction. Luciferase catalyzes the oxidation of beetle Luciferin to oxyluciferin and light in the presence of ATP. The luminescent signal is proportional to amount of ATP present.
Using the CellTiter-Glo luminescent cell viability assay, the amount of cellular ATP was measured in the renal proximal tubule cells with complete culture medium following compound treatment for 40 hours. The assay was performed in opaque white Kalypsys 1536-well plates. In the screen, tamoxifen and doxorubicin were used as positive controls. Library compounds were measured for their ability to cause acute toxicity in the cell line, as reflected by a decrease in intracellular ATP levels, in a concentration-dependent manner. […] AC50 values were determined from concentration-response data modeled with the standard Hill equation.
qHTS protocol for CellTiter Glo renal proximal tubule cell assay
[Step] [Parameter] [Value] [Description]
1. Reagent; 5 uL; 1000 renal proximal tubule cells/well
2. Time; 5 hr; 37 °C incubation
4. Controls; 23 nL; Tamoxifen 0.34 uM to 100 uM & Doxorubicin 0.02 nM to 100 uM
5. Time; 40 hr; 37 °C incubation
6. Reagent; 5 uL; CellTiter Glo reagent
7. Time; 20 min; Room Temperature
8. Detection; Luminescence; Viewlux plate reader
Keywords: cell viability, cytotoxicity, renal proximal tubule cells, luminescence, NTPHTS, NTPHTS_NCGC, NIEHS, EPA, DSSTox, MLSMR, MLSCN, NIH Roadmap, qHTS, NCGC
In the case of `CC(C)Cc1nccs1`, the Potency is reported as “inactive”. For `C=Cc1ccc(C=C)cc1`, the Potency was “inactive”. In the case of `O=Cc1ccc(Cl)cc1`, the Potency is reported as “inactive”. For `OCCO`, the Potency was “inactive”. In the case of `CCCCC(CC)COCC1CO1` (stereo not given), the Potency is reported as “inactive”. In the case of `c1ccc2c(c1)ccc1ncccc12`, the Potency is reported as “inactive”. In the case of `[O-]/[N+](=N\O)c1ccccc1`, the Potency is reported as “inactive”. With `CC(=O)c1ccccc1[N+](=O)[O-]` the Potency was “inactive”. For `NC(=O)CCCCC(N)=O`, the Potency was “inactive”. In the case of `Cc1ccc(C)c(O)c1`, the Potency is reported as “inactive”. For `CCOc1ccc(NC(C)=O)cc1N`, the Potency was “inactive”. In the case of `S=C([S-])NCCNC(=S)[S-].[Zn+2]`, the Potency is reported as “inactive”. With `O=Cc1ccc(C(=O)O)cc1` the Potency was “inactive”. With `CCOC(=O)OCC` the Potency was “inactive”. With `CCOC(C)(C)C` the Potency was “inactive”. For `Cc1ccc(N(C)C)cc1`, the Potency was “inactive”. For `CCCCCCCCC/C=C/CC1CC(=O)OC1=O` (stereo not given), the Potency was “inactive”. With `CC(=C/C=C/C(C)=C/C=C/C=C(C)/C=C/C=C(C)/C=C/C(=O)O)/C=C/C(=O)O` the Potency was “inactive”. In the case of `CC(=O)c1ccc([N+](=O)[O-])cc1`, the Potency is reported as “inactive”. With `COc1ccccc1[N+](=O)[O-]` the Potency was “inactive”. With `Cc1cc(C)cc([N+](=O)[O-])c1` the Potency was “inactive”. In the case of `C=C(C)C(=O)OCCCCCC`, the Potency is reported as “inactive”. In the case of `O=C1OC(=O)c2cc([N+](=O)[O-])ccc21`, the Potency is reported as “inactive”. In the case of `COc1ccc(N)c(OC)c1`, the Potency is reported as “inactive”. With `Oc1c(Cl)ccc(Cl)c1Cl` the Potency was “inactive”. With `CC(C)c1ccccc1` the Potency was “inactive”. With `Cc1cccc([N+](=O)[O-])c1C(=O)O` the Potency was “inactive”. In the case of `Cc1ccccc1C(=O)O`, the Potency is reported as “inactive”. In the case of `O=c1[nH][nH]c(=O)c2cc([N+](=O)[O-])ccc12`, the Potency is reported as “inactive”. With `CCOc1ccccc1N` the Potency was “inactive”. With `Cc1cc([N+](=O)[O-])ccc1N` the Potency was “inactive”. With `O=C(O)c1ccccc1C(=O)O` the Potency was “inactive”. With `Cc1cccc(C)c1` the Potency was “inactive”. With `Nc1cccc([N+](=O)[O-])c1` the Potency was “inactive”. In the case of `CO[Si](CCCNCCC[Si](OC)(OC)OC)(OC)OC`, the Potency is reported as “inactive”. For `O=C1NC(=O)c2cc([N+](=O)[O-])ccc21`, the Potency was “inactive”. In the case of `Cc1cccc2cccnc12`, the Potency is reported as “inactive”. In the case of `Cc1cccc2sc(N)nc12`, the Potency is reported as “inactive”. In the case of `CCN(C(=O)N(CC)c1ccccc1)c1ccccc1`, the Potency is reported as “inactive”. In the case of `c1ccc2n[nH]nc2c1`, the Potency is reported as “inactive”.
